PubChem BioAssay AID977607 (Broad Institute, 2014)
Among all 1,500 compounds or so, about 460 (31%) were called active. Not shown: some 1% with an inconclusive outcome.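 The calls were made as follows: active = curve reaches 40% activation over neutral controls at an AC40 no higher than the top valid tested concentration; inconclusive = no clear call, values can overlap the other calls; inactive = signal moving opposite to the expected increase, and the rest.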 Only a sample is shown. Potency and affinity values are given separately.

Assay: activators of glucose-dependent insulin secretion, dose response, cell-based, INS-1E, Gaussia luciferase, luminescence, cherry-pick, set 2 (AID 977607);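 also: 0% = median of the plate neutral control wells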
Conditions: INS-1E GLuc insulin secretion reporter, 2-3 h, hits give high values; at 35 µM, 100% = signal doubled over neutral wells unless noted

Max activation, inactive:
CCSc1ccc2nnc(-c3ccc(F)cc3)n2n1 -17.1% [at 0.135 µM, 100% = signal doubled over neutral wells], C=CCNc1sc(C(=O)C2CC2)c(N)c1C#N -24.8% [at 0.0016 µM, 100% = signal doubled over neutral wells], COCCNc1nc(NC(C)C)nc2ccsc12 -19.2% [at 0.046 µM, 100% = signal doubled over neutral wells], COc1ccc(Nc2nc(NCc3cccs3)nc3ccsc23)cc1OC -40.6%, Cc1cc(NC(=O)COC(=O)c2oc3c(Cl)cccc3c2C)no1 -17.9% [at 11 µM, 100% = signal doubled over neutral wells], CCOC(=O)c1cnc2ccc(OCC)cc2c1N1CCN(c2ccccc2)CC1 -39.9%, CCCOC(=O)Nc1ccc(S(=O)(=O)Nc2ncccn2)cc1 -14.1% [at 11 µM, 100% = signal doubled over neutral wells], O=C(c1cccc(F)c1)N1CCCc2ccccc21 -18.1% [at 0.015 µM, 100% = signal doubled over neutral wells], COc1nc(Nc2ccccc2)nc(OC)n1 -12% [at 0.0016 µM, 100% = signal doubled over neutral wells], CCOc1nc(Nc2ccccc2F)nc(OCC)n1 -23.2% [at 0.0016 µM, 100% = signal doubled over neutral wells], COc1ccc(S(=O)(=O)Nc2cccc(-c3ccc4nncn4n3)c2)cc1F -16.1% [at 0.046 µM, 100% = signal doubled over neutral wells], C=CCOc1cccc(C(=O)N2CCC(CCC(=O)NC3CC3)CC2)c1 -8.53% [at 1.2 µM, 100% = signal doubled over neutral wells], C[C@@H]1CN([C@@H](C)CO)C(=O)c2cc(Br)cnc2O[C@H]1CN(C)C(=O)C1CC1 -19.6% [at 0.0016 µM, 100% = signal doubled over neutral wells], NC(=O)C1CCN(c2nc(-c3ccccc3)nc3ccccc23)CC1 -15.2% [at 3.8 µM, 100% = signal doubled over neutral wells], Cc1ccccc1Nc1c(-c2ccncc2)nc2ccc(Cl)cn12 -30.7%, COc1ccc(C(=O)c2ccc(OC)c(OC)c2)cc1 -16.7% [at 0.42 µM, 100% = signal doubled over neutral wells], CCOC(=O)c1sc2nc(-c3ccccc3)ccc2c1N -12.9%, C[C@@H](NC(=O)C[C@@H]1C[C@@H]2c3cc(NC(=O)Nc4ccccc4F)ccc3O[C@@H]2[C@@H](CO)O1)c1ccccc1 34.4% [at 0.015 µM, 100% = signal doubled over neutral wells], COc1ccc(C(=O)Nc2cccnc2Cl)cc1OC -21.1% [at 0.0016 µM, 100% = signal doubled over neutral wells], COc1ccc(-n2c(=S)[nH]c3cc(C(=O)Nc4ccc(OC)c(OC)c4)ccc3c2=O)cc1 -16.1% [at 0.0016 µM, 100% = signal doubled over neutral wells], O=S(=O)(c1ccc(-c2csc(Nc3ccc(Br)cc3)n2)cc1)N1CCCC1 -14.1% [at 0.42 µM, 100% = signal doubled over neutral wells], O=C(Cc1csc(NC(=O)c2ccccc2)n1)NO -12.5% [at 0.42 µM, 100% = signal doubled over neutral wells], CS(=O)(=O)N1CCCCC1c1cc(C(=O)Nc2cccc3c2CCCC3)no1 (stereo unspecified) -21.9% [at 0.0016 µM, 100% = signal doubled over neutral wells], Cc1ccc(S(=O)(=O)NCc2csc(-c3cccs3)n2)cc1 -16% [at 0.42 µM, 100% = signal doubled over neutral wells], COc1ccc(CCN(C)C(=O)C(CCSC)NC(=O)c2ccco2)cc1OC (stereo unspecified) 35.3%, Nc1nc(N)nc(-c2ccc(Cl)cc2)n1 24.3%, CC(C)(C)NC(=O)N1c2ccccc2Sc2ccccc21 -17.6% [at 0.42 µM, 100% = signal doubled over neutral wells], CC(=O)c1c(C)oc2ccc(NS(=O)(=O)c3ccc(F)cc3C)cc12 -28.4%, CS(=O)(=O)c1nc(S(=O)(=O)c2ccc(Cl)cc2)c(N2CCCCCC2)s1 -34.1%, Cc1nc2ccccc2c(=O)n1CCCN1CCOCC1 -15.9% [at 0.046 µM, 100% = signal doubled over neutral wells], Cc1ccc2c(c1)c(-c1ccccc1)nc1nncn12 -21.1% [at 1.2 µM, 100% = signal doubled over neutral wells], COc1nc(-c2ccccc2)c2cc(C)ccc2n1 42.4% [at 1.2 µM, 100% = signal doubled over neutral wells], CCN(CC)C(=O)n1c(Cc2ccccc2)nc2ccccc21 -14.4% [at 0.005 µM, 100% = signal doubled over neutral wells], CCCc1cc2c(OC)ccc(O)c2c(=O)n1C -19.2% [at 0.42 µM, 100% = signal doubled over neutral wells], CCOc1ccc(NC(=O)[C@@H](NC(=O)OCc2ccccc2)[C@@H](C)CC)cc1 -32.5% [at 11 µM, 100% = signal doubled over neutral wells], CCCNC(=O)c1ccccc1NC(=O)COc1ccc(OC)cc1 -16% [at 11 µM, 100% = signal doubled over neutral wells]
